The source of these data is PubChem BioAssay AID1347416 (National Center for Advancing Translational Sciences (NCATS), 2020).

Out of some 4,100 compounds screened, about 1,600 (39%) were called active. Inconclusive results (about 25%) are left out. The call rests on the fitted dose curve; in most records, active means well fitted inhibition curve with a large enough effect; inconclusive means small, poorly fitted or top-dose-only effect; inactive means no such curve, though single readings can be large or run the other way. Some of the results follow.
On the % scale 0 is the no-effect control and ±100 the full control effect; potency means the concentration at half of the fitted maximal effect.

The nature of the test: qHTS Validation assay for Inhibitors of Plasmodium falciparum Dd2 growth in vitro. Further: nearly all actives have a fitted effect of over 70% in size. Conditions: P. falciparum Dd2 in RBCs, SYBR Green growth, 72 h; series mostly up to 28.7 µM; activity change, negative = inhibition: at the top concentration. In short, it runs like this:
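P. falciparum Dd2-infected red blood cells (2.5% hematocrit, 0.3% parasitemia) grown 72 h at 37 °C under 5% O2 with compounds in a titration, 29 uM to 0.5 nM final. Growth read as SYBR Green-1 fluorescence after ~16 h lysis; artesunate 300 nM as positive control.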
With `Cc1ccc(Cl)cc1N1CCN(Cc2cc3c(cc2O)CCC3)CC1`, the Potency is 0.188 µM (active).

On to `COc1cccc(NC(=O)N[C@H]2C[C@@H](c3nc(C)no3)N(C)C2)c1`, for which the Potency was 17.2 µM (active).

`CCCC(O)(c1ccc(Cl)cc1)C(CN1CCOCC1)c1ccc(Cl)cc1` (centres undefined): the Potency is 4.73 µM (active).

Consider `CCCCN(C(=O)c1cccc(S(=O)(=O)N(C)c2ccc(C)cc2)c1)c1c(N)n(CCCC)c(=O)[nH]c1=O`, for which the Potency is 5.31 µM (active).

On to `COc1cccc(CN2C(=O)OC3(CCN(Cc4ccccc4OC)CC3)C2(C)c2cccnc2)c1` (centres undefined), for which the Potency is 4.73 µM (active).

As for `Clc1ccc2c(N/N=C/c3cccc(Br)c3)ccnc2c1`, the Potency is 10.6 µM (active).

For the compound `CC1=C[C@@H](CNC(=O)c2cnccn2)[C@H](C(C)C)C[C@H]1Cc1nc2ccc(F)cc2[nH]1`, the “activity change, negative = inhibition” value was -19% [at 43.1 µM] (inactive).

As for `CC(=O)C1=C(c2ccccc2)N(C(C)=O)n2c(nnc2C2CCCCC2)S1`, the Potency was 4.22 µM (active).

`CCOc1cccc(CN2C[C@@H]3C(=O)N(CCN4CCc5ccccc5C4)C(=O)[C@@H]3C2)c1`: the “activity change, negative = inhibition” value is -2.17% (inactive).

For `COc1ccccc1CNS(=O)(=O)c1ccc2c(c1)CC(=O)N2C`, the “activity change, negative = inhibition” value is -10.4% (inactive).

For `O=C(NCc1ccco1)C1CCc2sc(C(=O)N3CCCCCC3)cc2C1` (centres undefined), the “activity change, negative = inhibition” value is -4.94% (inactive).

Consider `CC(C)c1ccccc1NC(=O)CSc1nnc(COc2ccccc2Cl)o1`, for which the “activity change, negative = inhibition” value is 38.9% (inactive).

As for `Cc1onc(-c2ccc(Cl)cc2)c1-c1ccnn1S(=O)(=O)c1ccc(Cl)cc1`, the Potency was 1.88 µM (active).

As for `Cc1ccc(NC(=O)c2cc(C(=O)c3cc(Cl)ccc3O)cn(-c3ccc(C)cc3)c2=O)cc1`, the Potency was 0.422 µM (active).

In the case of `CCCNC(=O)N1CC[C@@H]2[C@H]1C(=O)N(c1cccc(F)c1)C(=O)N2Cc1cccs1`, the “activity change, negative = inhibition” value was -10.5% [at 43.1 µM] (inactive).

Take `COc1cc(=O)n2c(c1C(=O)Nc1ccc(N(C)C)cc1)CCCC2`: the Potency is 10.6 µM (active).

Regarding `Cc1nc(-c2c3n(c(=O)n(Cc4ccc(OC(F)(F)F)cc4)c2=O)CCCCC3)no1`, the “activity change, negative = inhibition” value is -10.2% (inactive).

As to `Cc1ccc(CNC(=O)N2CCCCCNC(=O)CC2c2ccccc2)cc1` (centres undefined), the “activity change, negative = inhibition” value is 0% (inactive).

Consider `CN(CCn1cc(-c2nccn2C)nn1)S(C)(=O)=O`, for which the “activity change, negative = inhibition” value was 39.1% (inactive).

In the case of `Cc1cccc(-c2cc(C3CCN(C(=O)Nc4ccccc4Cl)CC3)[nH]n2)c1`, the “activity change, negative = inhibition” value was -13.2% (inactive).

For `CCn1cnc2c(Nc3cc(F)cc(F)c3)nc(C#N)nc21`, the Potency was 2.37 µM (active).

For `CCOC(=O)c1[nH]c(C)c(CCC(=O)N2CCN(c3cc(C)ccc3C)CC2)c1C`, the Potency is 1.33 µM (active).

In the case of `COCCN1CCCCCC(O)c2cc(C(=O)NCCc3ccccc3)ccc21` (centres undefined), the “activity change, negative = inhibition” value is -13.9% (inactive).

`Cc1ncsc1CN1CCCN(Cc2ccncc2)C(c2ccccc2)CC(=O)NCC1` (centres undefined): the Potency was 8.41 µM (active).

Consider `COc1cccc(Nc2ccc3c(n2)C(C)(C(=O)NCC2CC2)CN(C)C3)c1` (centres undefined), for which the Potency was 12.2 µM (active).

Regarding `Cc1ccc(-c2cc3c(=O)n(CCNC(=O)c4ccc[nH]c4=O)ccn3n2)cc1C`, the “activity change, negative = inhibition” value was -19.5% (inactive).

For the compound `Cc1ccsc1C(=O)NCc1nnc2ccc(-c3ccc(Cl)cc3)nn12`, the “activity change, negative = inhibition” value is 7.85% (inactive).

Turning to `O=C(c1ccco1)c1cn(CCOc2ccc(F)cc2)c2ccccc12`, the Potency was 6.68 µM (active).

As to `O=C(NCc1ccccc1F)C1CCN(C(=O)c2ncn3c2COC(c2ccc(F)cc2)C3)CC1` (centres undefined), the “activity change, negative = inhibition” value is 14.3% (inactive).

Turning to `CC(C)c1ccc(OCc2ccc(C(=O)O)o2)cc1`, the “activity change, negative = inhibition” value is -2.28% (inactive).

`O=C1Nc2ccc(-c3ccc(Cl)cc3)cc2C(=O)N2CCN(C(=O)c3ccccc3)C[C@H]12`: the “activity change, negative = inhibition” value is -13.6% (inactive).

As for `Fc1ccc(N2CCCN(CC3[C@H]4CNC[C@@H]34)CC2)cc1` (some centres undefined), the Potency was 8.41 µM (active).

For `CCS(=O)(=O)c1ccc2oc(Nc3cc(C)cc(C)c3)nc2c1`, the “activity change, negative = inhibition” value was -17.2% (inactive).

On to `Cc1noc(-c2cn(C3CCN(C(=O)c4ccc(C)s4)C3)nn2)n1` (centres undefined), for which the “activity change, negative = inhibition” value is 30% (inactive).

On to `CCOc1cccc(CC(=O)Nc2ccc3nc(N4CCCCC4)cc(C)c3c2)c1OCC`, for which the Potency is 6.68 µM (active).

In the case of `CCC(=O)C1=C(c2cccc([N+](=O)[O-])c2)N(C(=O)CC)n2c(nnc2-c2ccccc2)S1`, the Potency was 5.31 µM (active).

Turning to `CCOC(=O)c1cn(CC)c2c(ccc3ccccc32)c1=O`, the “activity change, negative = inhibition” value was 20.8% (inactive).

For the compound `OC(CNCC1CCCO1)Cn1c2ccc(Cl)cc2c2cc(Cl)ccc21` (centres undefined), the Potency was 1.19 µM (active).

On to `Cc1ccc(C)c(N=Nc2nc3ccccc3n2C)c1`, for which the Potency is 0.299 µM (active).

Take `CCCC(=O)NCCc1noc(-c2ccccc2)n1`: the “activity change, negative = inhibition” value was 30.7% (inactive).

For the compound `c1cc(Nc2ncnc3sc4c(c23)CCC4)ccn1`, the “activity change, negative = inhibition” value is -8.48% (inactive).

As to `CN(Cc1ccc(-c2ccccc2)cc1)C(=O)C1CC1`, the “activity change, negative = inhibition” value is 11.1% [at 43.1 µM] (inactive).

For the compound `CCOc1ccc2nc(N3CCN(C(=O)C(C)C)CC3)sc2c1`, the “activity change, negative = inhibition” value is -11.4% (inactive).

Consider `CNC(=O)c1cc(-c2ccncc2)cc2c1OCCN2Cc1cccnc1`, for which the “activity change, negative = inhibition” value is -14.5% [at 43.1 µM] (inactive).

Take `CN(C)c1ccc(CN2CCC3(CC2)COc2ccccc2C(=O)N3)cc1`: the Potency is 2.66 µM (active).

With `CCc1noc(-c2cccn3c(CNC(=O)c4cccc(F)c4)nnc23)n1`, the “activity change, negative = inhibition” value was -0.302% (inactive).

As for `COc1ccc(CN2C(=O)COC[C@@H]2[C@H](O)c2ccc(NC(=O)c3ccc(C(C)(C)C)cc3)cc2)cc1`, the Potency was 2.11 µM (active).

For `CCCc1cc(=O)oc2cc(C)cc(OCC(=O)Nc3ccccn3)c12`, the Potency was 2.11 µM (active).

As to `COc1ccccc1Oc1ncccc1CNCc1c(F)cccc1Cl`, the “activity change, negative = inhibition” value is -18.1% (inactive).

For `CCOc1ccc(NC(=O)c2cc3ccccc3cc2O)cc1`, the Potency is 5.31 µM (active).

As to `COc1cccc(CNC(=O)CN2C(=O)NC3(CCC(C(C)(C)C)CC3)C2=O)c1` (centres undefined), the “activity change, negative = inhibition” value is -13.8% (inactive).

With `O=[S+]([O-])(NCC1CN(Cc2ccc(O)cc2)CC12CN(c1ccccc1)C2)c1ccccc1` (centres undefined), the Potency was 6.68 µM (active).

Take `COCCNc1nc2cc(C(=O)N3CC[C@H](CO)[C@@H](O)C3)ccc2n1C`: the “activity change, negative = inhibition” value is 19% (inactive).

As for `CCOC(=O)c1ccccc1NC(=O)C(C)Oc1ccccc1` (centres undefined), the Potency was 10.6 µM (active).

On to `COc1ccc(C2=C(Nc3ccccc3)c3ccccc3C2=O)cc1`, for which the Potency was 9.44 µM (active).

For `CN1N=C(C(=O)N2CCc3c([nH]c4ccccc34)C2c2ccccc2Cl)CCC1=O` (centres undefined), the Potency was 5.31 µM (active).

For the compound `CNc1cc(C)nc(-n2nc(C)cc2C)n1`, the Potency is 8.41 µM (active).

On to `COc1ccc(C(=O)N2CCCC(n3cc(-c4nc(C(C)C)no4)nn3)C2)cn1` (centres undefined), for which the “activity change, negative = inhibition” value was 0.265% (inactive).

Regarding `Cc1nn(CCCC(=O)Nc2ccccc2C(F)(F)F)c(=O)c2nn(-c3ccccc3)c(C)c12`, the “activity change, negative = inhibition” value is -20.3% (inactive).
